Laboratory results reported in PubChem BioAssay AID540333 (Southern Research Specialized Biocontainment Screening …, 2011).
Out of some 10,000 compounds screened, about 320 (3.2%) were called active. This is one part of a sample in which actives are shown more often than they occur. A number with no mark means an inactive call. Cut-off read from the data, not from the text of the source: active = CPE inhibition mostly above about 9.1% (no sharp cut-off); inactive = mostly below about 7.2%.

Experiment: antivirals protecting cells from dengue CPE – CPE readout, HTS (AID 540333)
Settings: Dengue virus CPE inhibition in host cells, at 20 µM; hits give high values

Compound | CPE inhibition
COc1ccccc1CNC(=O)C(Cc1c[nH]c2ccccc12)NC(=O)OCc1ccccc1 (centres undefined) | 6.32%
CCN(CC)c1ccc(/C=N/NC(=S)NCc2ccccc2)c(O)c1 | inactive
Cc1ccc(C(=O)O/N=C(\N)c2cccnc2)cc1[N+](=O)[O-] | 1.06%
COc1ccc(C(=O)n2cc(C(=O)c3cc(C)ccc3O)cn2)cc1 | inactive
COc1cccc(NC(=S)N2CCc3cc(OC)c(OC)cc3C2COc2ccc3c(C)cc(=O)oc3c2)c1 (centres undefined) | 0.46%
Cc1ccc(C=Nc2ccccc2C(=O)Nc2ccccc2)cc1 | 0.36%
CCCSc1nnc(CNC(=O)C23CC4CC(CC(C4)C2)C3)n1Cc1ccccc1 | 7.14%
COC(=O)CN1C(c2ccc(OC)cc2)=Nc2ccc(Cl)cc2C1c1ccccc1 (centres undefined) | 7.85%
C[C@@H](NC(=O)c1ncn(Cc2ccccc2)c1C(=O)N[C@H](C)c1ccccc1)c1ccccc1 | 13.8% (active)
O=C(Nc1cccc(Cl)c1)c1ccc(F)c(S(=O)(=O)NCc2ccc3c(c2)OCO3)c1 | 5.79%
COc1cccc(C(=O)NC(=S)Nc2ccc(N(C)C)cc2)c1 | inactive
COc1ccc(-c2nn(-c3ccccc3)cc2/C=C(\C#N)S(=O)(=O)c2ccccc2)cc1OC | 0.055%
O=C(COC(=O)c1ccccc1C(=O)c1ccc(Cl)cc1)NCCc1ccccc1 | 5.59%
Cc1nn(-c2ccccc2)c(N2CCCC2)c1/C=N/NC(=O)c1ccccc1O | inactive
CC12CCC(C(=O)N3CCCc4ccccc43)(OC1=O)C2(C)C (centres undefined) | 0.12%
CC1=NN(c2ccccc2)C(=O)/C1=C/c1ccc[nH]1 | inactive
O=C1C(Cc2cccc([N+](=O)[O-])c2)SC(=Nc2ccccc2)N1c1ccccc1 (centres undefined) | 2.22%
Cc1ccc(S(=O)(=O)N2CCCCC2)cc1C(=O)OCC(=O)NC(=O)NC12CC3CC(CC(C3)C1)C2 | 0.11%
CCN(CC)c1ccc(C(=O)OCC(=O)Nc2sccc2C#N)cc1 | inactive
CCCCCC(=O)Nc1nc(C)c(-c2csc(Nc3cc(Cl)ccc3C)n2)s1 | inactive
O=C1N(c2ccccc2)C(c2ccc(Cl)cc2)N2CCCN12 (centres undefined) | 0.355%
CCc1ccc(OC(C)c2nnc(SCC(=O)Nc3ncccc3C)n2C)cc1 (centres undefined) | 0.355%
CC(C)C(=O)NC(=S)Nc1nnn(C)n1 | inactive

Compound | CPE inhibition
COC(=O)CNC(c1ccccc1)c1cc(C)ccc1NC(=O)c1cccc(Cl)c1 (centres undefined) | 3.54%
Cc1ccc([N+](=O)[O-])cc1S(=O)(=O)NCCc1c(C)[nH]c2ccccc12 | 1.95%
COc1cc(OC)cc(N(C(=O)C2COc3ccccc3O2)C(C(=O)NC2CCCCC2)c2ccc(O)cc2)c1 (centres undefined) | 12.5% (active)
C=CCNC(=O)c1onc(CSc2ccccc2)c1C(=O)NCC=C | 0.535%
CCOC(=O)[C@H]1[C@H]2COc3ccc(Cl)cc3[C@@H]2N2C(=O)c3cc(F)c(F)cc3NC(=O)[C@@]12C | 18% (active)
COc1cc(C(=O)NC(=S)NC(C)C)cc(OC)c1OC | inactive
CC[C@@]12C(=O)N(c3cccc(Cl)c3)C(=O)N1[C@H](c1ccc(Br)cc1)[C@@H]1C(=O)N(C(C)(C)C)C(=O)[C@@H]12 | 23.6% (active)
Cc1ccc(C)c(NC(=O)COC(=O)c2cccc3c2C(=O)c2ccccc2C3=O)c1 | 0.805%
Cc1cccc(Oc2nc(CN3CCOCC3)nc3sc4c(c23)CCCC4)c1 | 15.4% (active)
CC(=O)c1cc(-c2ccccc2)n(CC(=O)Nc2cccc(C)c2C)c1C | 0.49%
CC1=C(C#N)C(c2ccccc2)C2=C(N1)c1ccccc1C2=O (centres undefined) | 1.29%
CC(Sc1nc(N)c2c3c(sc2n1)CSC(C)(C)C3)C(=O)Nc1ccccc1 (centres undefined) | 6.62%
CCN(Cc1ccccc1)C(=O)C1CCN(C/C(C)=C/c2ccccc2)CC1 | inactive
CC12CCC(C/C1=N\N=C1\NC(=O)/C(=C\c3ccc(Cl)cc3)S1)C2(C)C (centres undefined) | 12.2% (active)
CCN(Cc1ccccc1)c1ccc(/C=N/NS(=O)(=O)c2ccc(C)c([N+](=O)[O-])c2)cc1 | 0.46%
O=C(COc1cccc2c1CCN(Cc1ccc(Br)cc1)C2=O)NCc1ccco1 | 13.9% (active)
COC(=O)Cc1ccc(NC(=S)NCc2ccc(Cl)cc2)cc1 | inactive
CCCN(CC(=O)Nc1ccc(F)c(F)c1F)CC(=O)Nc1c(Cl)cccc1Cl | 1.15%
CCOC(=O)N1CCN(C(=O)COc2cccc3c2CCN(Cc2ccc(F)cc2)C3=O)CC1 | 0.16%
O=C(NNc1nc(-c2ccc(Cl)cc2)cs1)c1ccco1 | inactive
Nc1ccc(-n2nnnc2CN2CCOCC2)cc1 | 0.25%
CCOC(=O)[C@H]1[C@H]2COc3ccc(OC)cc3[C@@H]2N2C(=O)c3ccc(F)cc3NC(=O)[C@@]12C | inactive
Cc1[nH][nH]c(=O)c1C | 0.36%

Compound | CPE inhibition
CC1CCc2c(C(=O)OCC(=O)Nc3cccc(S(=O)(=O)N4CCCCCC4)c3)csc2C1 (centres undefined) | 11.4% (active)
CC(Sc1nnc(NCc2ccccc2)s1)C(=O)Nc1ccc2c(c1)C(=O)c1ccccc1C2=O (centres undefined) | 4.04%
Cc1ccc(-n2c(SCC(N)=O)nc(O)cc2=O)cc1 | 1.35%
O=C(Cc1ccc(Cl)cc1)Nc1cccc(S(=O)(=O)Nc2ccccc2F)c1 | 0.29%
COc1ccc(COc2cc(-c3cccc(OC)c3)nc3ccc(NC(=O)c4ccc(Cl)cc4)cc23)cc1 | 4.84%
CCCCCCCNC(=O)C1(CC2CC(c3cccc(Br)c3)=NO2)CCN(C(=O)C2(C)CC2)CC1 (centres undefined) | 2.1%
COc1cc(CN(C2CCCCC2)S(=O)(=O)c2ccc(S(=O)(=O)N(C)C3CCCCC3)cc2)cc(OC)c1OC | inactive
COc1cc(/C=N/NC(=O)C2COc3ccccc3O2)cc(OC)c1OC (centres undefined) | inactive
Cc1cccc(C(O)(C(=O)NNc2ccc3ccccc3n2)c2cccc(C)c2)c1 | inactive
O=C(Nc1cc(Cl)ccc1Cl)c1ccc(-c2ccccc2)cc1 | inactive
CC(C)/C=N/NC(=O)c1cccc(N2CCCC2=O)c1 | 0.335%
O=C(COC(=O)c1ccccc1-c1nc2ccccc2s1)NC1CCS(=O)(=O)C1 (centres undefined) | inactive
O=C(COC(=O)C12CC3CC(CC(C3)C1)C2)Nc1nc2c(F)c(F)c(F)cc2s1 | 13.5% (active)
CN(CC(=O)Nc1ccc(S(=O)(=O)N2CCCC2)cc1)Cc1ccc(Cl)cc1 | 0.055%
CC(OC(=O)/C=C/c1ccco1)C(=O)Nc1cccc([N+](=O)[O-])c1 (centres undefined) | 0.7%
O=C(O)CSC(=S)N1CCCCC1 | 0.795%
COc1ccc(C(=O)/C(C#N)=N/Nc2ccccc2[N+](=O)[O-])cc1 | 1.92%
CC1C=CCC2C(=O)N(c3ccc(Cl)cc3O)C(=O)C12 (centres undefined) | 28.6% (active)
Cc1ccc(NC(=S)NC(C)CCc2ccccc2)cc1C (centres undefined) | 19.3% (active)
C#Cc1ccc([C@@H]2C=C(C(=O)O)O[C@H](OCC)[C@H]2CCCO)cc1 | 1.06%
Cc1ccc(-c2csc3nc(SCC(N)=O)n(Cc4ccccc4)c(=O)c23)cc1 | 12% (active)
Cc1ccc(S(=O)(=O)Nc2cccc3c2CCCC3)cc1 | 0.255%
Cc1cccc(C)c1NC1=C(Cl)C(=O)OC1OC(C)C (centres undefined) | inactive

Compound | CPE inhibition
Cc1ccc(C)c(NC(=O)CSc2nnc(-c3n[nH]c4ccccc34)o2)c1 | 0.235%
Cc1ccc(NC(=O)CCC(=O)NNS(=O)(=O)c2ccccc2)cc1C | inactive
COc1ccc(NCc2ccc([N+](=O)[O-])s2)c(OC)c1 | 11.8% (active)
O=C(COc1ccc(Cl)cc1)OCC(=O)N1CCCc2ccccc21 | inactive
COc1ccccc1N(CC(=O)N/N=C/c1c(O)ccc2ccccc12)S(C)(=O)=O | 0.02%
O=C(NCc1ccco1)c1ccc(Cl)c(S(=O)(=O)N2CCc3ccccc32)c1 | 1.37%
S=C(NCCCNC(=S)Nc1ccccc1)Nc1ccccc1 | inactive
CCCOC(=O)c1ccc(NC(=O)c2cc(Cl)ccc2OC)cc1 | 0.345%
O=C(Cc1ccc(Br)cc1)N1CCN(c2ccccn2)CC1 | inactive
CN1CCN(C(=O)c2cnn3c(C(F)(F)F)cc(-c4cccs4)nc23)CC1 | inactive
Cc1cccc(N2CCN(C(=S)NCc3ccco3)CC2)c1C | 0.45%
O=C(CCC(=O)NCCCc1ccccc1)NCCCc1ccccc1 | inactive
CC(C)CNC(=O)c1ccccc1NC(=O)/C=C/c1cccc([N+](=O)[O-])c1 | inactive
COc1cc2c(cc1OC)C(=O)N1[C@H]3c4cc(Cl)ccc4OC[C@@H]3[C@H](c3ccccc3)[C@]1(C)C(=O)N2 | 16.3% (active)
Cc1ccc(S(=O)(=O)N2CCCCCC2)cc1[N+](=O)[O-] | inactive
CCOC(=O)c1c(C)[nH]c(C=O)c1Cc1cccc(Cl)c1 | 14.8% (active)
COC(=O)N(NC(=O)C(O)(c1ccccc1)c1ccccc1)c1ccccc1 | 1.2%
O=C(CON=C1c2ccccc2-c2ccccc21)NC12CC3CC(CC(C3)C1)C2 | 6.95%
COc1cc(NC(=O)COC(=O)CC(C)(C)C)c(C)cc1[N+](=O)[O-] | 0.185%
COc1cccc(C2C(C#N)=C(N)Oc3cc(N)ccc32)c1OC (centres undefined) | inactive
